Laboratory results published in PubChem BioAssay (Tox21).
Results filed as inconclusive are left out. Calls of active or inactive are those of the source. Unless noted, calls come from the whole dose curve; as a rule, active = well fitted curve in the direction sought with a large enough effect in the repeat runs; inconclusive = weak or mixed curves; inactive = no such curve, though single readings can be large; an effect the other way counts as inactive or inconclusive.

What was measured:
[1] = qHTS assay to identify small molecule antagonists of the retinoid acid receptor (RAR) signaling pathway - cell viability counter screen (AID 1159551); note: nearly all actives have a fitted effect of over 35% in size; note: potency is the fitted concentration of half-maximal effect
Procedure, shortened: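 C3RL4 RARE-luciferase cells, 1,000/well, incubated overnight, then dosed with compound plus 1 uM retinol (final). After 6 hr at 37 C, viability read by CellTiter-Glo ATP luminescence following 30 min at room temperature.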

[2] = qHTS assay to identify small molecule antagonists of the retinoic acid receptor (RAR) signaling pathway (AID 1159552; note: nearly all actives have a fitted effect of over 50% in size; note: potency is the fitted concentration of half-maximal effect)
Procedure, shortened: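 RARE-luc C3RL4 cells; cpds + 1 uM (final) retinol, 6 hr, 37 C/5% CO2; luciferase reagent, 30 min RT, luminescence readout. Inhibitors of retinol-driven signal scored.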

[3] = qHTS assay to identify small molecule antagonists of the estrogen related receptor (ERR) signaling pathway from Tox21 library - cell viability counter screen (AID 1224834); note: nearly all actives have a fitted effect of over 30% in size; note: potency is the fitted concentration of half-maximal effect
Procedure, shortened: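 ERR reporter cells, 2,000 per well, rested 6 h, then exposed to compound in DMSO for 17.5 hours at 37 C. Viability read as fluorescence after 30 min with CellTiter-Fluor.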

[4] = biological target: Luciferin 4-monooxygenase (Photinus pyralis) (UniProt P08659); assay: qHTS assay to identify small molecule inhibitors of firefly luciferase (AID 1224835); note: nearly all actives have a fitted effect of over 25% in size; note: potency is the fitted concentration of half-maximal effect; for activity change, negative = inhibition: series mostly up to about 120 µM
Procedure, shortened: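 Inhibition of purified Photinus luciferase is measured by luminescence. Substrate levels (D-luciferin, ATP) sit at their KM values. Each compound is tested in a concentration series.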

[5] = qHTS assay to identify small molecule antagonists of the constitutive androstane receptor (CAR) signaling pathway - cell viability counter screen (AID 1224837); note: nearly all actives have a fitted effect of over 45% in size; note: potency is the fitted concentration of half-maximal effect; for activity change, negative = cytotoxicity: series mostly up to about 92 µM
Procedure, shortened: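 HepG2 cells stably carrying hCAR and CYP2B6-2.2kb reporter, stimulated with 50 nM CITCO and compounds at 15 concentrations for 23 h at 37 C. Viability measured by CellTiter-Fluor fluorescence.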

[6] = biological target: Nuclear receptor subfamily 1 group I member 3 (Homo sapiens) (UniProt Q14994); assay: qHTS assay to identify small molecule antagonists of the constitutive androstane receptor (CAR) signaling pathway (AID 1224838); note: nearly all actives have a fitted effect of over 40% in size
Procedure, shortened: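 HepG2 cells stably carrying hCAR and a CYP2B6-2.2kb luciferase reporter, seeded 4 hrs before compound (15 concentrations). Stimulated with 50 nM CITCO for 24 hr at 37 C. ONE-Glo luminescence read after 30 min at room temperature.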

[7] = biological target: Nuclear receptor subfamily 1 group I member 3 (Homo sapiens) (UniProt Q14994); assay: qHTS assay to identify small molecule agonists of the constitutive androstane receptor (CAR) signaling pathway (AID 1224839); note: series mostly up to about 92 µM; nearly all actives have a fitted effect of over 15% in size
Procedure, shortened: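 HepG2 cells stably expressing hCAR and a CYP2B6-2.2kb luciferase reporter were treated with compounds at 15 concentrations plus 0.75 uM PK11195 (final) for 24 h at 37 C; luminescence was read after ONE-Glo addition.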

[8] = qHTS assay to identify small molecule antagonists of the estrogen related receptor signaling pathway with the pleiotropic PPARgamma coactivator (PGC) from Tox21 10K library - cell viability counter screen (AID 1224840; active = well fitted cell-killing curve with a large enough effect in the repeat runs, not every such curve was filed as active; note: nearly all actives have a fitted effect of over 40% in size; note: potency is the fitted concentration of half-maximal effect)
Procedure, shortened: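 PGC/ERR cells (2,000/well) plated 6 h, then compound-treated for 17.5 h at 37 C. Viability measured by CellTiter-Fluor fluorescence after 30 min at 37 C, multiplexed with the pathway assay.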

[9] = qHTS assay to identify small molecule antagonists of the estrogen related receptor signaling pathway with the pleiotropic PPARgamma coactivator (PGC) from Tox21 10K library (AID 1224841; call rule not given here; note: actives are mostly falling curves and most rising ones were filed inactive; nearly all actives have a fitted effect of over 50% in size; note: potency is the fitted concentration of half-maximal effect; for activity, negative = inhibition: series mostly up to about 92 µM)
Procedure, shortened: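 PGC/ERR cell line, 2,000 cells/well, pre-incubated 6 hours at 37 C, then exposed to compounds for 18 hours at 37 C; luciferase read with One-Glo luminescence after 30 min at room temperature.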

[10] = qHTS assay to identify small molecule agonists of the estrogen related receptor signaling pathway with the pleiotropic PPARgamma coactivator (PGC) from Tox21 10K library (AID 1224842); note: nearly all actives have a fitted effect of over 15% in size
Procedure, shortened: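 Luminescence from One-Glo (30 min, room temperature) measured after PGC/ERR cells had 18 h at 37 C with pinned compound (23 nL in DMSO). Cells had been seeded at 2,000 per well and pre-incubated 6 h.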

[11] = qHTS assay to identify small molecule agonists of the hypoxia (HIF-1) signaling pathway - cell viability counter screen (AID 1224844; calls by dose curve; note: nearly all actives have a fitted effect of over 50% in size; note: potency is the fitted concentration of half-maximal effect)
Procedure, shortened: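 HRE-bla ME-180 cells, 2,000/well in 0.5% dialyzed FBS medium, treated 17 h at 37C with compounds. Viability read in the same wells as the bla reporter, by CellTiter-Glo luminescence after 30 min at room temperature.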

[12] = qHTS assay to identify small molecule agonists of the constitutive androstane receptor (CAR) signaling pathway - cell viability counter screen (AID 1224836); note: series mostly up to about 92 µM; nearly all actives have a fitted effect of over 45% in size
Procedure, shortened: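 HepG2 cells stably carrying hCAR and a CYP2B6-2.2kb reporter were plated 4 h, then given compounds at 15 concentrations plus PK11195 (final 0.75 uM). After 23 h at 37 C, viability was read by CellTiter-Fluor fluorescence.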

[13] = biological target: Thyrotropin receptor (Homo sapiens) (UniProt P16473); assay: qHTS assay to identify small molecule agonists of the thyroid stimulating hormone receptor (TSHR) signaling pathway (AID 1224843; calls by dose curve; note: nearly all actives have a fitted effect of over 45% in size)
Procedure, shortened: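 Screening of the Tox21 10K collection used HEK293 cells engineered with TSHR at 800 cells per well. After a 30-min room-temperature compound exposure, HTRF cAMP reagents were added and fluorescence recorded 1 h later.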
% is set by controls: 0 for no effect and ±100 for the full control effect.

Chain of Luciferin 4-monooxygenase (Photinus pyralis) (P08659 whole entry, looked up): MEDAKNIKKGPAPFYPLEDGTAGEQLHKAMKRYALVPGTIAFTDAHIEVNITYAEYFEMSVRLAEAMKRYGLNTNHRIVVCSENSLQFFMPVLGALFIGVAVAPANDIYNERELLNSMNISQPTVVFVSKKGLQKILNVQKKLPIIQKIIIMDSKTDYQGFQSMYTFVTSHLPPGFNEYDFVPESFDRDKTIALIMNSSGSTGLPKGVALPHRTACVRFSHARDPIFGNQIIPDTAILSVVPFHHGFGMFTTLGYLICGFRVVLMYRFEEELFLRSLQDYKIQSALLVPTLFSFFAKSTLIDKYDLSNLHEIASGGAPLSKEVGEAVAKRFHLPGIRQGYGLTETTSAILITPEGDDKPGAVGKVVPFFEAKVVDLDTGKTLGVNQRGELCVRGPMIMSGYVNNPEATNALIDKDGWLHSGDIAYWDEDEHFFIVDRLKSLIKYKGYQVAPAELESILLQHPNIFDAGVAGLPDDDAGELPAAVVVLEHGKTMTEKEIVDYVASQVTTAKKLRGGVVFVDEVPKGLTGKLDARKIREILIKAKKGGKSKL
Chain of Nuclear receptor subfamily 1 group I member 3 (Homo sapiens) (Q14994 whole entry, looked up): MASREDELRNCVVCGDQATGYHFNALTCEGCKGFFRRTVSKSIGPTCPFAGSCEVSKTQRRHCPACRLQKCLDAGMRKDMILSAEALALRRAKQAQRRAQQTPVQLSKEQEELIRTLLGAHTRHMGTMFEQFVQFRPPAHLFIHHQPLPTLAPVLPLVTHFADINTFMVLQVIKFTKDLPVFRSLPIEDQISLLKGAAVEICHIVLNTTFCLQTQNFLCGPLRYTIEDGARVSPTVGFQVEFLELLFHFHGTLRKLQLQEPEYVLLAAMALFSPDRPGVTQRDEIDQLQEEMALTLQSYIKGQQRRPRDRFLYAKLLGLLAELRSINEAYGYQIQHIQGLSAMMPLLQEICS
Chain of Thyrotropin receptor (Homo sapiens) (P16473 whole entry, looked up): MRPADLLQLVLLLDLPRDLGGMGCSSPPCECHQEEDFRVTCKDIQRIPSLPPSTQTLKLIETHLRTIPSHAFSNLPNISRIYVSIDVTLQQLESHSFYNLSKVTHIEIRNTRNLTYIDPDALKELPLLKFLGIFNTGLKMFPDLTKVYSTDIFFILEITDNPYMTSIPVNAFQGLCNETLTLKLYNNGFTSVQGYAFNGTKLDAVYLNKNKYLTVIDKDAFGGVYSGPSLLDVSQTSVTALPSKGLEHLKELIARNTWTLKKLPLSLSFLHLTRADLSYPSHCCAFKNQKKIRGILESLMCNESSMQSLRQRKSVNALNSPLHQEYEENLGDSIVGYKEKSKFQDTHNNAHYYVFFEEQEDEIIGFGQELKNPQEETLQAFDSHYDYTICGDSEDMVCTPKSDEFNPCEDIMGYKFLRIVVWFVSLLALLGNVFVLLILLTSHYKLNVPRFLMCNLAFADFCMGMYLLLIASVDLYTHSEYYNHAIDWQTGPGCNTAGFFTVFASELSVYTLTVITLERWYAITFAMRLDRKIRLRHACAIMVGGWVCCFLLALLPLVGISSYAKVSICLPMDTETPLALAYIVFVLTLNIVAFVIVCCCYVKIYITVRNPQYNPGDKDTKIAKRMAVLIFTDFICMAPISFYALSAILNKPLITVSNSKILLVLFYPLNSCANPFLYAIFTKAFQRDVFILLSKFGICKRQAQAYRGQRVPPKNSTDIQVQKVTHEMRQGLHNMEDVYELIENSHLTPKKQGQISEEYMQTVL

CCCCCCCCCCCCCCCCCO
inactive: activity change, negative = cytotoxicity [1] 0.141% [at 19 µM] | activity, negative = inhibition [2] -5.96% [at 19 µM] | viability change, negative = cytotoxic [3] 0.981% [at 19 µM] | activity change, negative = inhibition [4] 3.61% [at 23.6 µM] | activity change, negative = cytotoxicity [5] 8.93% [at 19 µM] | activity, negative = inhibition [6] 9.23% [at 19 µM] | activation [7] 0.0374% [at 19 µM] | viability change, negative = cytotoxic [8] -0.916% [at 19 µM] | activity, negative = inhibition [9] 44.5% [at 19 µM] | activation [10] 4.3% [at 19 µM] | activity change, negative = cytotoxicity [11] 4.42% [at 15.8 µM]

CCc1c(C(=O)O)c(=O)cnn1-c1ccc(Cl)cc1
inactive: Potency [1] | Potency [2] | Potency [3] | Potency [4] | Potency [12] | Potency [8] | Potency [9] | Potency [10] | Potency [13] | Potency [11]

O=S(=O)(O)c1cc(S(=O)(=O)O)c2ccc3c(S(=O)(=O)O)cc(S(=O)(=O)O)c4ccc1c2c43
inactive: activity change, negative = cytotoxicity [1] 4.17% [at 19 µM] | activity, negative = inhibition [2] 14.4% [at 19 µM] | viability change, negative = cytotoxic [3] 4.03% [at 19 µM] | activity change, negative = inhibition [4] -0.173% [at 23.6 µM] | activity change, negative = cytotoxicity [5] 0.0028% [at 19 µM] | viability change, negative = cytotoxic [8] 1.08% [at 19 µM] | activity, negative = inhibition [9] 13.5% [at 19 µM] | activation [10] 0.18% [at 19 µM] | activation [13] -6.64% [at 19 µM] | activity change, negative = cytotoxicity [11] 1.23% [at 15.8 µM]

CCCCCCCC(=O)OCC
inactive: Potency [1] | Potency [2] | Potency [3] | Potency [4] | Potency [12] | Potency [5] | Potency [8] | Potency [9] | Potency [13] | Potency [11]

O=C1c2c(O)ccc([N+](=O)[O-])c2C(=O)c2c([N+](=O)[O-])ccc(O)c21
active: Potency [1] 48.1 µM | Potency [2] 27.1 µM | Potency [3] 27.1 µM | Potency [4] 62.7 µM | Potency [5] 24.1 µM | Potency [8] 30.4 µM | Potency [9] 9.6 µM | Potency [11] 6.85 µM
inactive: Potency [7] | Potency [10]

CCOB(OCC)OCC
inactive: Potency [1] | Potency [2] | Potency [3] | Potency [4] | Potency [12] | Potency [5] | Potency [8] | Potency [13] | Potency [11]

CCc1c(Br)c(Br)c(Br)c(Br)c1Br
inactive: Potency [1] | Potency [2] | Potency [3] | Potency [4] | Potency [12] | Potency [5] | Potency [8] | Potency [11]

CCCC(=O)OCC(COC(=O)CCC)OC(=O)CCC
inactive: Potency [1] | Potency [2] | Potency [3] | Potency [4] | Potency [12] | Potency [6] | Potency [8] | Potency [9] | Potency [10] | Potency [11]

OCCC(O)CO (stereo not drawn)
inactive: Potency [1] | Potency [2] | Potency [3] | Potency [4] | Potency [12] | Potency [6] | Potency [7] | Potency [8] | Potency [13] | Potency [11]

Cc1cc(=O)[nH]c(=O)[nH]1
inactive: Potency [1] | Potency [2] | Potency [3] | Potency [4] | Potency [12] | Potency [5] | Potency [8] | Potency [13] | Potency [11]

CCN(CC)c1cccc(C)c1
inactive: Potency [1] | Potency [2] | Potency [3] | Potency [4] | Potency [12] | Potency [5] | Potency [8] | Potency [9] | Potency [11]

c1cc[nH]c1
inactive: Potency [1] | Potency [2] | Potency [3] | Potency [4] | Potency [12] | Potency [6] | Potency [7] | Potency [8] | Potency [9] | Potency [10] | Potency [13] | Potency [11]
